# From PubChem
# Many of the other results were omitted from the sample, so hits are more common in it than they were.
# Tb PFK inh: qHTS Assay to Find Inhibitors of T. brucei phosphofructokinase | ATP-dependent 6-phosphofructokinase (Trypanosoma brucei brucei), O15648 | T. brucei PFK, ADP-Glo luminescence | Potency, µM (highest dose often 57.5 µM), without a hit: at the top dose activity, negative = inhibition, hits mostly inhibitors | actives 0.17% (n = 330,000) | AID 485367, 2010;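 note: potency is the fitted concentration of half-maximal effect; 0% = uninhibited 1x PFK enzyme wells and -100% = no-enzyme wells; nearly all actives have a fitted effect of over 60% in size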
#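 ADP-Glo luminescence quantified ADP after 45 min at room temperature, with 1.25 nM T. brucei PFK, 0.1 mM ATP and 0.5 mM fructose-6-phosphate in pH 8.0 TEA buffer. qHTS titrations up to 57 µM; curves classified by quality.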
# PGK inhibitor: qHTS Assay to Find Inhibitors of Phosphoglycerate Kinase | actives 0.043% (n = 380,000) | Potency, µM (series often up to 57.5 µM), for the others: at the highest dose activity change, negative = inhibition, hits mostly inhibitors | PGK/GAPDH coupled, Kinase-Glo luminescence, 60 min | Phosphoglycerate kinase, glycosomal (Trypanosoma brucei brucei), P07378; note: potency is the fitted concentration of half-maximal effect; nearly all actives have a fitted effect of over 60% in size
#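 Recombinant glycosomal PGK reaction used 1,3-bisphosphoglycerate generated in-well by GAPDH (100nM final) in 100mM TEA pH 7.6, 5mM MgCl2, 0.01% Tween-20. After 60 minutes at room temperature, ATP was read by Kinase-Glo Plus luminescence end-point.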
# PI4K2A block: qHTS for small molecular inhibitors of PI4K2A; purified PI4K2A, ADP-Glo luminescence, 1 h; active compounds read low; activity change, negative = inhibition, % at 76.9 µM; AID 1346378, 2018; actives 0.13% (n = 420,000); in the data active = activity change below about -50%; inconclusive = mostly about -30% to -49%;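 note: -100% = wells without enzyme as full effect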
# Target sequence (Q9BTU6 whole entry, looked up): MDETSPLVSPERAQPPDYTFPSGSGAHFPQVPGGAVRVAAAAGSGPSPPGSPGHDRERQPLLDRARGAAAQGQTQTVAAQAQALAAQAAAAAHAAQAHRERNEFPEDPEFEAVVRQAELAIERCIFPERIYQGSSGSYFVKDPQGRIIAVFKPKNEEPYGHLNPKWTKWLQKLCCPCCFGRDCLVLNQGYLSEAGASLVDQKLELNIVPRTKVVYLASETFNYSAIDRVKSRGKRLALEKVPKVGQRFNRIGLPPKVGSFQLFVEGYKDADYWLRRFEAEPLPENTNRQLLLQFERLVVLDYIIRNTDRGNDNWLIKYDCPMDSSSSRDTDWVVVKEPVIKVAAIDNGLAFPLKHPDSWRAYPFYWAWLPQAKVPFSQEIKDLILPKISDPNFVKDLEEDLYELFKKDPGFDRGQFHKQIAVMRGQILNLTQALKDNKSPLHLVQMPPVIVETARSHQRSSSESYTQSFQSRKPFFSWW
#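 Compounds are screened against recombinant PI4K2A using PI as substrate and ATP, the latter dispensed at 300 microM. Reactions run one hour at ambient temperature before ADP-Glo detection; full inhibition defined by wells lacking enzyme.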
# PI5P4Ka inh: qHTS for Inhibitors of phosphatidylinositol 5-phosphate 4-kinase (PI5P4K); Phosphatidylinositol 5-phosphate 4-kinase type-2 alpha (Homo sapiens), P48426; PI5P4Kalpha enzyme, ADP-Glo luminescence, 60 min; active compounds read low; max response, %; actives 1.2% (n = 330,000); active = max response of -50% or lower; inconclusive = between -30% and -50%; inactive = -30% or higher; note: value at the top dose of about 77 µM
#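 Single end-point luminescence (ADP-Glo) quantified ADP from PI5P4Kalpha turnover; ATP 5 microM final, 1 h at RT, 0.1% CHAPS and 0.28 mM EGTA in HEPES pH 7.4.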
# Pin1 inh: qHTS Assay to Find Inhibitors of Pin1; Potency, µM (top dose mostly 115 µM), for inactives: at the highest dose activity, negative = inhibition, actives largely listed as inhibitors; Pin1 FP peptide displacement, HiFluor488, 10 min; AID 504891, 2011; actives 0.009% (n = 390,000); Peptidyl-prolyl cis-trans isomerase NIMA-interacting 1 (Homo sapiens), Q13526; active = well fitted inhibition curve with a large enough effect in the polarisation, with a control signal flat, not every such curve was filed as active; inconclusive = small, poorly fitted or top-dose-only effect, or effect the other way, or a change in a side signal; inactive = no such curve, though single readings can be large or run the other way; the % refers to the polarisation; note: potency is the fitted concentration of half-maximal effect
# Target sequence (Q13526 whole entry, looked up): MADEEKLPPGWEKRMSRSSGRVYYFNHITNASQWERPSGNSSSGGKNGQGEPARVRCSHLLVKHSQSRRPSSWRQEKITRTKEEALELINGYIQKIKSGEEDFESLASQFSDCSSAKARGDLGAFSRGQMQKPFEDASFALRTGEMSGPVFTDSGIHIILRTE
# * = called active by the depositor; i = inactive; ? = inconclusive; nt = not tested or not shown. Unless noted, calls come from the whole dose curve; as a rule, active = well fitted curve in the direction sought with a large enough effect; inconclusive = small, poorly fitted or top-dose-only effect, or another doubt; inactive = no such curve, though single readings can be large; an effect the other way counts as inactive or inconclusive. Unless noted, % is set by controls: 0 for no effect and ±100 for the full control effect.
SMILES,Tb PFK inh,PGK inhibitor,PI4K2A block,PI5P4Ka inh,Pin1 inh
Cc1c(Cl)cccc1NS(=O)(=O)c1cc2c(cc1Cl)CCC(=O)N2,nt,nt,nt,nt,1%
O=C(CNS(=O)(=O)c1ccc(Br)cc1Cl)OCC(=O)c1ccc[nH]1,1%,3%,3,2,5%
CC1(C)OC(=O)Nc2ccc(Br)cc21,nt,nt,-4,nt,nt
O=C1C=C(C2OC(CO)C(O)C2O)C(=O)N1 (stereo not drawn),nt,-4%,-1,-54*,-3%
Cc1nn(CCCC(=O)NCc2ccc(Cl)cc2)c(C)c1[N+](=O)[O-],-2%,2%,1,-7,-11%
CC(=O)Nc1ccc(C=NNc2ccc([N+](=O)[O-])cc2S(=O)(=O)Nc2ccccc2C(=O)O)cc1,0%,?,5,-64*,?
CCOC(=O)[C@@]12CCCC=C1N(CCc1ccc(Cl)cc1)C(=O)[C@H]2CC(=O)NCc1ccccc1,nt,nt,2,nt,nt
N#CC1=C(N)SC(N)=C(C#N)C1c1ccc([N+](=O)[O-])cc1,-6%,i,11,-84*,18%
CC[C@H](C)/C=C(C)/C=C/C(=O)Cc1cc(O)c(C)c(O)c1C=O,-3%,-10%,-11,-57*,?
O=S1(=O)CC2c3ccccc3CN2CN1Cc1ccc(F)cc1 (stereo not drawn),nt,nt,-3,nt,nt
CCOc1ccc(N(C)c2ccc(/C=C3/SC(=S)NC3=O)cc2)cc1,-7%,-9%,-6,-55*,?
CN(C)c1ccc2nc3ccc(=[N+](C)C)cc-3sc2c1,?,?,?,-24,?
Nc1nc(N)c2cc([N+](=O)[O-])ccc2n1,nt,-7%,6,-22,-11%
Cc1cc(NC(=O)CSc2n[nH]c(=O)[nH]c2=O)ccc1Br,0%,i,5,1,-1%
O=C(Nc1ccc(Br)cc1C(=O)O)c1ccc2c(c1)C(=O)N(Cc1ccccc1)C2=O,-5%,-20%,-1,-74*,nt
Nc1cc(C(=O)OCC(=O)c2ccc(CC(=O)N3CCOCC3)s2)ccc1Cl,-17%,-5%,-29,-52*,?
Cc1oc(-c2ccccc2)nc1CCC(=O)c1ccc(CC2SC(=O)NC2=O)cc1 (stereo not drawn),nt,nt,0,nt,nt
O=C(NCCCc1cnc[nH]1)NCCCN(Cc1ccc(Cl)c(Cl)c1)c1ccc(Br)cn1,nt,nt,nt,nt,10%
N#C/C(=C\c1cc(O)c(O)c(O)c1)C(N)=O,?,nt,-9,-76*,76%
COc1ccc(OC)c(S(=O)(=O)N2CCN(S(=O)(=O)c3ccc4c(c3)OCCO4)CC2)c1,nt,nt,nt,nt,-1%
Cc1nc(N2CCCCC2)sc1C(=O)c1ccc(SCCO)c([N+](=O)[O-])c1,3%,15%,3,-68*,4%
CCOC(=O)CSC1=NC(=O)/C(=C/c2ccc(Br)cc2)S1,-2%,i,3,-55*,9%
CSc1nc(N(CCO)CCO)c2sc3nc(-c4ccco4)c4c(c3c2n1)CCC4,?,?,-56*,-89*,?
O=C(O)c1ccc2c(c1)C(=O)N(Cc1ccco1)C2=O,1%,-2%,2,-69*,-3%
O=S(=O)(Nc1cc(S(=O)(=O)N2CCCC2)ccc1O)c1ccc(Cl)s1,10%,0%,4,-3,-1%
SMILES,Tb PFK inh,PGK inhibitor,PI4K2A block,PI5P4Ka inh,Pin1 inh
Cc1cc2c(s1)c1cnn(Cc3ccccc3C)c(=O)c1n2C,nt,nt,nt,nt,-2%
CC(=O)c1ccc(NC(=O)CSc2ccsc2[N+](=O)[O-])cc1,-4%,-5%,-20,-81*,?
Cc1ccc(C=Nn2c(-c3n[nH]c4c3CCC4)n[nH]c2=S)o1,nt,nt,-1,nt,nt
C(=C\c1nc2ccccc2[nH]1)/c1ccccc1,-24%,?,-55*,nt,0%
COc1ccc(S(=O)(=O)N2c3ccc(Cl)cc3[C@@](O)(c3ccccc3Cl)[C@H]2C(=O)N2CCC[C@@H]2C(N)=O)cc1OC,nt,nt,-2,nt,nt
COc1cc(C=Nn2c(-c3cc(-c4ccccc4)n[nH]3)n[nH]c2=S)ccc1OC(C)=O,nt,nt,0,nt,nt
CCCCCCc1ccc(C(=O)CCN(C)C)cc1,nt,nt,nt,nt,3%
CCOc1cc(/C=C2\N=C(SCC)SC2=O)cc([N+](=O)[O-])c1OC(C)=O,4%,-21%,7,-68*,?
O=C1NC(=O)/C(=C/c2ccc(-c3cc(C(=O)O)ccc3Cl)o2)S1,-2%,?,-2,-82*,-13%
O=C(O)c1ccc(Nc2nc(-c3cc4ccccc4oc3=O)cs2)cc1O,-2%,?,7,-79*,nt
N#CC1=C(Nc2ccccc2Cl)SC2(CCCC2)NC1=O,nt,nt,-4,-51*,nt
COc1ccc(-n2c(SCC(=O)Nc3ccccc3-c3ccccc3)nnc2-c2ccccn2)cc1,nt,nt,-3,nt,nt
O=C(N/N=C/C(Cl)=C/c1ccc([N+](=O)[O-])cc1)C(=O)Nc1ccccc1C(=O)O,6%,?,16,-50*,nt
O=C(Nc1ccc([N+](=O)[O-])cc1)C(=O)Nc1cccc(C(=O)O)c1,-1%,?,-25,-60*,2%
Cc1nc(Nc2cccc(C(F)(F)F)c2)nc2c1C(=O)CC(C)C2 (stereo not drawn),-2%,-10%,-3,0,1%
O=C1/C(=C\c2ccc(Br)cc2)SC(=S)N1NS(=O)(=O)c1ccccc1,0%,-2%,6,-56*,-23%
CC(C)CN1C(=O)[C@@]2(CC(=O)N(C)C2c2ccccc2)c2cc(-n3cc(CO)nn3)ccc21 (stereo partly drawn),nt,nt,-6,nt,nt
CCC(C)NC(=O)C1CCN(S(=O)(=O)c2ccc3[nH]c(=O)oc3c2)CC1 (stereo not drawn),nt,nt,-6,nt,nt
CC(=O)c1ccc(NC(=O)NC2CCCCN(Cc3cccc(Cl)c3)C2=O)cc1 (stereo not drawn),nt,nt,-3,nt,nt
CC(=O)c1ccc(NC(=O)c2cc(=O)[nH]c3ccccc23)cc1,-1%,-9%,0,-15,38%
S=C(Nc1cccc(Cl)c1)OCCN1CCCC12CCC(c1ccccc1)CC2 (stereo not drawn),nt,nt,2,nt,nt
CCCC(=O)OC12CCCN(C1)/C(=C/c1ccc(Cl)cc1)C2 (stereo not drawn),nt,nt,-4,nt,nt
Cc1ccsc1CNc1ncnc2ccc(-c3ccc4c(c3)OCO4)cc12,nt,nt,nt,nt,25%
